Mdm2-MdmX inh = inhibitors of human Mdm2/MdmX interaction; O15151+Q00987; SaOS-2 split-luciferase Mdm2/MdmX complementation, luminescence; 3% of 330,000 active; inhibition, % at 8 µM;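 active = inhibition of at least 50% at 8 µM in the primary screen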
tim23-1 inh = inhibits growth of tim23-1 mutant yeast. S. cerevisiae tim23-1 growth, BacTiter-Glo luminescence, 24 h. inhibition, % at 20 µM. 1.3% of 330,000 active. AID 463212;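 active = growth inhibition of the mutant yeast at or above 50%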;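 also: temperature-sensitive mutant grown at 25 °C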
TIM10 inh = inhibits growth of TIM10 yeast strain. S. cerevisiae TIM10 strain growth, BacTiter-Glo luminescence, 24 h. 1.4% of 330,000 active. inhibition, % at 10 µM;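 active = inhibition of 40% or more at the single tested concentration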;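 also: wild-type TIM10 isogenic control strain grown at permissive 25 °C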
MPTP block = inhibitors of mitochondrial permeability transition pore; isolated mouse mitochondria, Ca2+ swelling absorbance, 30 min; 1.4% of 360,000 active; inhibition, % at 10 µM;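 active = inhibition of 50% or more, scaled per plate between neutral and stimulator controls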
tim10-1 inh = tim10-1 yeast growth inhibition | inhibition, % at 20 µM | S. cerevisiae tim10-1 ts strain growth, BacTiter-Glo, 24 h | 2.2% of 330,000 active | AID 463190;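 active = inhibition of at least 40%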;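 also: mutant grown at 25 °C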
tim10-1 confirm = confirmation of tim10-1 mutant yeast growth inhibitors; 56% of 7,400 active; shares compounds with tim10-1 inh; S. cerevisiae tim10-1 ts strain growth, BacTiter-Glo, 24 h; inhibition, % at 20 µM;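 active = inhibition of yeast growth at or above a set limit in either of two repeat tests at 20 µM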;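 also: tim10-1 mutant grown at permissive 25 °C to find synthetic lethal compounds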
tim10 confirm = TIM10 yeast growth inhibition, confirmed | 63% of 4,600 active | AID 463215 | S. cerevisiae tim10 strain growth, BacTiter-Glo luminescence, 24 h | inhibition, % at 10 µM | shares compounds with TIM10 inh;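 active = inhibition of yeast growth at or above a set limit in either of two replicates at 10 µM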; also: this counterscreen used the strain with wild-type TIM10
tim23-1 conf = confirmation of tim23-1 mutant yeast growth inhibitors | inhibition, % at 20 µM | shares compounds with tim23-1 inh | 83% of 4,400 active | S. cerevisiae tim23-1 growth, BacTiter-Glo luminescence, 24 h;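 active = inhibition above about 39% in either of two replicate wells at 20 µM, limit read from the data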;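 also: temperature-sensitive tim23-1 mutant grown at 25 °C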
Mdm2 MdmX conf = confirmation of human Mdm2/MdmX interaction inhibitors; 55% of 10,000 active; Mdm2-MdmX binding, luminescent assay; shares compounds with Mdm2-MdmX inh; inhibition, % at 8 µM; in the data active = inhibition above about 40%
Full FLuc ctr = full-length luciferase inhibition in Mdm2/MdmX counter-screen; SaOS-2 full-length luciferase counterscreen, luminescence; shares compounds with Mdm2-MdmX inh; AID 504607; 77% of 6,200 active; inhibition, % at 8 µM;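 active = mean inhibition at 8 µM reaching about 37%, which flags the compound as non-specific, limit read from the data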;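 also: p53-null SaOS-2 cells with luciferase driven by a doxycycline-inducible promoter; compound on cells about two nights before reading with doxycycline added after day one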
A number is an active result. In the library only some 6.3% were active in any assay of this set; here they are far more common.

`CC1CCCN(S(=O)(=O)c2ccc3c(c2)OCCO3)C1` (stereo unspecified) gave MPTP block inactive.
`COc1ccc(C2(c3ccc(OC)cc3)NC(=O)N(CC(=O)NC(C)C)C2=O)cc1` gave Mdm2-MdmX inh inactive, tim23-1 inh inactive, TIM10 inh inactive, MPTP block inactive and tim10-1 inh inactive.
Screening CC[n+]1c(/C=C/c2c[nH]c3ccccc23)ccc2cc(C)ccc21 returned Mdm2-MdmX inh 71.6, tim23-1 inh inactive, TIM10 inh 58.9, tim10-1 inh 67.4, tim10-1 confirm 70.0, tim10 confirm 37.8, Mdm2 MdmX conf 55.9 and Full FLuc ctr 72.7.
Cc1nn2c(NCc3ccccn3)cc(C(C)C)nc2c1-c1ccccc1 was read as Mdm2-MdmX inh 63.6, tim23-1 inh 60.1, TIM10 inh 63.9, MPTP block inactive, tim10-1 inh 45.3, tim10-1 confirm 48.8, tim10 confirm 68.0, tim23-1 conf 60.5, Mdm2 MdmX conf 41.0 and Full FLuc ctr inactive.
For O=C(NCc1cccnc1)/C(=C/c1ccc(-c2cccc(Cl)c2)o1)S(=O)(=O)c1ccccc1 the results were Mdm2-MdmX inh 99, tim23-1 inh inactive, TIM10 inh inactive, MPTP block inactive, tim10-1 inh 44, tim10-1 confirm 36, Mdm2 MdmX conf 100 and Full FLuc ctr 51.
`CCC(=O)Nc1cccc(C(=O)/C=C/c2ccc(F)cc2)c1` gave Mdm2-MdmX inh 89, tim23-1 inh inactive, TIM10 inh 47, MPTP block inactive, tim10-1 inh 48, tim10-1 confirm 43, tim10 confirm inactive, Mdm2 MdmX conf 48 and Full FLuc ctr 45.
For CC(C)C[C@@H]1COc2cccc(N3CCC[C@@H]3CO)c2S(=O)(=O)N1 the results were MPTP block inactive.
CC(NC(=O)/C(C#N)=C/c1ccc([N+](=O)[O-])o1)c1ccccc1 (stereo unspecified) was read as Mdm2-MdmX inh 100.3, tim23-1 inh inactive, TIM10 inh 61.7, MPTP block inactive, tim10-1 inh 50.4, tim10-1 confirm inactive, tim10 confirm 92.8 and Mdm2 MdmX conf inactive.
`O=C(CSCC(=O)Nc1ccccc1)N/N=C/c1c(O)ccc2ccccc12` gave Mdm2-MdmX inh 79, tim23-1 inh inactive, TIM10 inh inactive, MPTP block inactive, tim10-1 inh 42, tim10-1 confirm inactive, Mdm2 MdmX conf 72 and Full FLuc ctr inactive.
For CCOC(=O)C1=C(C(=O)OCC)c2ccc(OC)c(OC)c2C1 the results were MPTP block inactive.
For COc1ccc(Cn2c(SCc3ccccc3C)nc3cc(OC)c(OC)cc3c2=N)cc1 the results were Mdm2-MdmX inh 97, tim23-1 inh 51, TIM10 inh inactive, MPTP block inactive, tim10-1 inh 50, tim10-1 confirm inactive, tim23-1 conf inactive, Mdm2 MdmX conf 52 and Full FLuc ctr 48.
O=C(CN1CCN(Cc2ccc(Cl)cc2)C1=O)NCCCN1CCOCC1 was read as Mdm2-MdmX inh inactive, tim23-1 inh inactive, TIM10 inh inactive, MPTP block inactive and tim10-1 inh inactive.
CC1=C(C(=O)N(C(C)C)C(C)C)CC(CC(=O)NCc2ccco2)C(=O)N1Cc1ccc(C(C)(C)C)cc1 (stereo unspecified) was read as MPTP block inactive.
`CC1CCCC(C)N1C(=O)CN1C(=O)NC2(CCCCCC2)C1=O` (stereo unspecified) gave MPTP block inactive.
Screening COc1ccc(NC(=O)c2cc(C3CCCCN3C(=O)c3ccc4c(c3)CCO4)on2)c(C)c1 (stereo unspecified) returned MPTP block inactive.

Source: PubChem
